Mtb MbtI inh – MbtI salicylate synthase inhibitors, primary screen, biochemical, fluorescence intensity. P9WFX0. purified MbtI enzyme, fluorescence intensity read-out. inhibition, % (no concentration beside the values). 100,000 tested, 0.89% active; in the data active = inhibition mostly above about 56%, no sharp cut-off; inactive = mostly below about 77%
Target sequence (P9WFX0 whole entry, looked up): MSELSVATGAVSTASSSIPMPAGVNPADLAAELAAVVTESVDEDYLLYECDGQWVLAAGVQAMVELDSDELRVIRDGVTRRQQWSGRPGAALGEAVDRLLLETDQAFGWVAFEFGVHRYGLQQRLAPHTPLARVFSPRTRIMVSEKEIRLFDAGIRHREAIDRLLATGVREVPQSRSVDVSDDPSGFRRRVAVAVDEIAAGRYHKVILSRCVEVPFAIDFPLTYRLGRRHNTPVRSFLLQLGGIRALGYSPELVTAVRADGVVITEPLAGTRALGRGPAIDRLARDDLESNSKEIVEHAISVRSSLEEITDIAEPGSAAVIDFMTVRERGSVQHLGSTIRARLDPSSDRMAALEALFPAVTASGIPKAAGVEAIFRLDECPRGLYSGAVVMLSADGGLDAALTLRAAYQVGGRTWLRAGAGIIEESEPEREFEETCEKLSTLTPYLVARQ
MenB inh – M. tuberculosis MenB inhibitors, primary screen, biochemical, absorbance | MenB enzyme assay, absorbance read-out | inhibition, % (concentration not given with the values) | 1,4-dihydroxy-2-naphthoyl-CoA synthase (Mycobacterium tuberculosis (strain ATCC 25618 / … | 100,000 tested, 0.43% active; in the data active = inhibition above about 21%, passing the limit was not always enough
AID504770 – growth inhibition of E. coli YBA685, primary screen, V. cholerae RctB inhibitors | E. coli YBA685 rctB-dependent plasmid, OD600 growth, 3 h; active compounds read low | z-score (no concentration beside the values) | 130,000 tested, 0.27% active | AID 504770, 2011; in the data active = z-score below about -2, passing the limit was not always enough
Polio RdRp inh – poliovirus RdRp elongation inhibitors, primary screen, biochemical, fluorescence polarization, total intensity; poliovirus polymerase elongation; active compounds read low; % elongation, % (compound at 16.7 µg/mL); 150,000 tested, 0.66% active; AID 588519, 2011; in the data active = % elongation below about 90%
Active calls of the source: *. Sampled rows, rich in hits. Any-hit rate of the full collection: about 1.4%.

For COc1cccc(-c2nnc(SCN3C(=O)c4ccccc4C3=O)n2Cc2ccco2)c1 the results were Mtb MbtI inh 2, MenB inh 3, AID504770 0.2 and Polio RdRp inh 108.
`COc1cccc(N2CCN(C(=O)c3cnc(N4CCCC4)nc3)CC2)c1` gave Mtb MbtI inh -26, MenB inh -22, AID504770 -0.4 and Polio RdRp inh 101.
`CC1=NN(c2ccccc2)C(=O)/C1=C1/C(=O)N(c2ccccc2)N=C1C` gave Mtb MbtI inh 9, MenB inh -11, AID504770 0.3 and Polio RdRp inh 57*.
`OC1(CCC2(O)CCCC2)CCCC1` gave Mtb MbtI inh -5, MenB inh 28*, AID504770 1.5 and Polio RdRp inh 100.
For O=C(Nc1cccnc1)C(Cc1ccccc1)N1C(=O)C2C3C=CC(C3)C2C1=O (centres undefined) the results were Mtb MbtI inh -4, MenB inh -14, AID504770 0.8 and Polio RdRp inh 102.
For COC(=O)CN(C)c1nnc(N)s1 the results were Mtb MbtI inh 96*, MenB inh -5, AID504770 -0.75 and Polio RdRp inh 91.
`CCCCOc1ccc(C(=O)NO)cc1OC` gave Mtb MbtI inh 2, MenB inh 1, AID504770 0.3 and Polio RdRp inh 104.
`Cc1ccc(/C=C2/C(=O)/C(=C/c3ccc(C)o3)C3CCC2N3C)o1` gave Mtb MbtI inh 58, MenB inh -138, AID504770 -1.6 and Polio RdRp inh 71.
`COc1cccc(C2CC(C(F)(F)F)n3ncc(C(=O)N4CCCCC4)c3N2)c1` (centres undefined) gave Mtb MbtI inh -8, MenB inh -31, AID504770 -0.6 and Polio RdRp inh 102.
CC(CNS(=O)(=O)c1ccccc1)(c1ccccc1)N1CCCCC1 (centres undefined) was read as Mtb MbtI inh -9, AID504770 -4.1* and Polio RdRp inh 100.
`Cc1ccc(C)c(NC(=O)CN(C)C(=O)COc2ccccc2C#N)c1` gave Mtb MbtI inh -3, MenB inh -7, AID504770 -3.5* and Polio RdRp inh 103.
Screening CCOC(=O)/C=C(\C)Sc1cc(=O)oc2ccccc12 returned Mtb MbtI inh -4, MenB inh 0, AID504770 -0.35 and Polio RdRp inh 84*.
CCC(Sc1nc2ccncc2[nH]1)C(=O)N(CC)c1ccccc1 (centres undefined) was read as Mtb MbtI inh 11, MenB inh -2, AID504770 -0.1 and Polio RdRp inh 100.
For O=c1[nH]ccn(-c2ccccc2)c1=O the results were Mtb MbtI inh 1, MenB inh -51, AID504770 -0.2 and Polio RdRp inh 103.
`CC(=O)Nc1ccccc1OCCOc1ccccc1NC(C)=O` gave AID504770 -0.35.
Screening Cn1c(=O)[nH]c2c(nc(-c3ccccc3)n2C)c1=O returned MenB inh 5, AID504770 2.1 and Polio RdRp inh 109.
Screening CN(C)c1ccc(NC(=S)N=P(c2ccncc2)(N(C)C)N(C)C)cc1 returned Mtb MbtI inh 81*, MenB inh -32, AID504770 1.4 and Polio RdRp inh 101.
Cc1ccc2nc(-c3ccc(C)s3)c(Nc3ccc4c(c3)OCCO4)n2c1 was read as Polio RdRp inh 84*.
For CCc1c(C)[nH]c(N)nc1=S the results were MenB inh -47, AID504770 -1.1 and Polio RdRp inh 93.
Screening CCc1ccc(CNCc2cccs2)cc1 returned Mtb MbtI inh -13, MenB inh -51, AID504770 -1.2 and Polio RdRp inh 105.
`Clc1cccc(CNCc2cccs2)c1` gave Mtb MbtI inh 1, MenB inh 38*, AID504770 0.8 and Polio RdRp inh 102.
`O=C(CC1C(=O)Sc2[nH]c(=O)sc21)c1ccc(F)cc1` (centres undefined) gave Mtb MbtI inh 85*, MenB inh 59*, AID504770 -0.25 and Polio RdRp inh 55.
`Cc1[nH]c(SCC(=O)Nc2cccc(C#N)c2)nc1Cc1ccccc1` gave Mtb MbtI inh -4, MenB inh -26, AID504770 0.6 and Polio RdRp inh 103.
For CCOc1cc2c(cc1OCC)C1C(C(=O)NCCC(C)C)c3ccccc3C(=O)N1CC2 (centres undefined) the results were Mtb MbtI inh 13, MenB inh -12, AID504770 -2.9* and Polio RdRp inh 102.
CC(C)(C)NC(=O)Cc1ccccc1 was read as Mtb MbtI inh -16, MenB inh 38*, AID504770 -0.6 and Polio RdRp inh 102.
Screening S=c1[nH]c2c(s1)sc1ccccc12 returned Mtb MbtI inh 91*, MenB inh -83, AID504770 0.45 and Polio RdRp inh 102.
CC(C)CNC(=O)COc1ccc(-c2nnco2)cc1 was read as Mtb MbtI inh -12, MenB inh -18, AID504770 -0.25 and Polio RdRp inh 104.
`CCc1c(C)sc(NC(=O)c2cc(-c3ccccc3)on2)c1C#N` gave MenB inh -11, AID504770 3.6 and Polio RdRp inh 83*.
O=C(CSc1nncc(=O)[nH]1)NCc1ccccc1 was read as Mtb MbtI inh 11, MenB inh 1, AID504770 0.45 and Polio RdRp inh 99.
`NC(N)=N/N=C/c1ccc(O)c(Cl)c1` gave Mtb MbtI inh -5, MenB inh -22, AID504770 0 and Polio RdRp inh 102.
`CCOC(=O)c1ccc(NC(=O)CSc2nccn2-c2ccc(OC)cc2)cc1` gave AID504770 0.2.
CCN1C(=O)C(=Cc2ccc(OC(F)F)cc2)C(=O)N(CC)C1=S was read as Mtb MbtI inh 54*, MenB inh -85, AID504770 0.6 and Polio RdRp inh 101.
For CCc1c(C)sc(NC(=O)CCCC(=O)O)c1C(N)=O the results were MenB inh -2, AID504770 -0.55 and Polio RdRp inh 81*.
Screening CCOc1ccc(-c2cnc(N)s2)cc1 returned MenB inh -1, AID504770 -0.7 and Polio RdRp inh 62*.
`CC1=NC2C(C=NN2c2ccccc2)C(SCC(=O)NCCc2ccc(F)cc2)=N1` (centres undefined) gave Mtb MbtI inh -8, MenB inh -62, AID504770 -0.05 and Polio RdRp inh 104.
N#Cc1cc(C(=O)c2cccs2)c(C(F)(F)F)nc1SCc1ccccc1 was read as MenB inh -12, AID504770 0.25 and Polio RdRp inh 105.
Screening CC(C)(C)c1cc(NC(=O)/C=C/c2cccs2)n(-c2ccccc2)n1 returned Mtb MbtI inh 2, MenB inh -8, AID504770 -0.2 and Polio RdRp inh 104.
Screening O=C(Nc1nc(-c2ccccc2)cs1)C1CCC1 returned Mtb MbtI inh 10, MenB inh -29, AID504770 -0.05 and Polio RdRp inh 100.
Screening CC1=C(C#N)C(Nc2ccccn2)(C(F)(F)F)C(=O)N1 (centres undefined) returned Mtb MbtI inh -1, MenB inh 5, AID504770 0.35 and Polio RdRp inh 100.

Source: PubChem BioAssay (ICCB-Longwood Screening Facility, Harvard Medical School)
